In PubChem BioAssay:
Values without a mark were called inactive. The source made the active and inactive calls.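 How the source made its calls: active means compound whose remaining NAD level is above about 45 nM (limit read from the data); inactive means the rest.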 Positions of bridges follow the written chain, without caps; N, C: chain ends. Non-standard residues stand in square brackets, D forms with d. Residues, ends and D or L forms follow the SMILES beside them. ξ: configuration not given here. *: point of attachment. Heptanoyl(5-Me) = CCC(C)CCCC(=O)*; ξThr(3R) = C[C@@H](O)C(N)C(=O)O; dDab = NCC[C@@H](N)C(=O)O; Dab = NCC[C@H](N)C(=O)O

These compounds were tested against NAD(+) hydrolase SARM1 (Homo sapiens) (UniProt Q6SZW1) (assay: blocking NAD cleavage by SARM1 SAM-TIR – cell lysate, NAD-Glo luminescence (AID 1508614)). Conditions: SAM-TIR HEK293T lysate NADase, at 1 µM, stronger effect = higher value.
NAD(+) hydrolase SARM1 (Homo sapiens), sequence (Q6SZW1 whole entry, looked up): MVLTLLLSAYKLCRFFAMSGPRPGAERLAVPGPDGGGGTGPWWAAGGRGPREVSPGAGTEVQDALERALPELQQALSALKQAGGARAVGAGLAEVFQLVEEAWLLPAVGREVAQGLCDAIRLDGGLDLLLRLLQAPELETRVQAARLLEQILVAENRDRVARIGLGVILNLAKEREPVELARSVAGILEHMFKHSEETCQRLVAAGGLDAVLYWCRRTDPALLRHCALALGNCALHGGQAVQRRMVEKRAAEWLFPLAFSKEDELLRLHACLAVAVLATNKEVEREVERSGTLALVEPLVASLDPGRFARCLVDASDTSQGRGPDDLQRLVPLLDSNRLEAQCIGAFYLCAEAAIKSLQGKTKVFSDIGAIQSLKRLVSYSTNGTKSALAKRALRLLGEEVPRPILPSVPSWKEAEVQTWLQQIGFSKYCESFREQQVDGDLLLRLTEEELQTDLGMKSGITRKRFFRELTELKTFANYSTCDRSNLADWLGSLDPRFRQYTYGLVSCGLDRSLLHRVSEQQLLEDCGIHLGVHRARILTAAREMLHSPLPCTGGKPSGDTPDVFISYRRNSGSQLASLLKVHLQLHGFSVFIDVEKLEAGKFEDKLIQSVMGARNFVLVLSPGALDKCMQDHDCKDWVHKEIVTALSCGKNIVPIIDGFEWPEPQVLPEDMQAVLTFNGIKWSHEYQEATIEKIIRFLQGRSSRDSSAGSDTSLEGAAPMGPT
Compound `O=C(O[C@H]1CN2CCC1CC2)N1CCc2ccccc2[C@@H]1c1ccccc1` has a remaining NAD of 10 nM.
In the case of `COc1ccc2nc([S@@](=O)Cc3ncc(C)c(OC)c3C)[nH]c2c1`, the remaining NAD is reported as 10 nM.
`CCOC(=S)SSC(=S)OCC` showed a remaining NAD of 10 nM.
`CO[C@H]1C[C@H](O[C@H]2[C@H](C)O[C@@H](O[C@@H]3/C(C)=C/C[C@@H]4C[C@@H](C[C@]5(C=C[C@H](C)[C@@H](C6CCCCC6)O5)O4)OC(=O)[C@@H]4C=C(C)[C@@H](O)[C@H]5OC/C(=C\C=C\[C@@H]3C)[C@]54O)C[C@@H]2OC)O[C@@H](C)[C@@H]1O` showed a remaining NAD of 10 nM.
`CCCCCCCCCC[N+](C)(C)Cc1ccccc1` gave a remaining NAD of 10 nM.
In the case of `S=C1SCN(Cc2ccccc2)CN1Cc1ccccc1`, the remaining NAD is reported as 10 nM.
For `CCCCCCCCCC(=O)N[C@@H](Cc1c[nH]c2ccccc12)C(=O)N[C@@H](CC(N)=O)C(=O)N[C@@H](CC(=O)O)C(=O)N[C@@H]1C(=O)NCC(=O)N[C@@H](CCCN)C(=O)N[C@@H](CC(=O)O)C(=O)N[C@H](C)C(=O)N[C@@H](CC(=O)O)C(=O)NCC(=O)N[C@H](CO)C(=O)N[C@@H]([C@H](C)CC(=O)O)C(=O)N[C@@H](CC(=O)c2ccccc2N)C(=O)O[C@@H]1C`, the remaining NAD was 10 nM.
`Nc1ccc(S(=O)(=O)[O-])cc1.Nc1ccc(S(=O)(=O)[O-])cc1.O.O.O.O.[Zn+2]` showed a remaining NAD of 10 nM.
With `OC[C@H]1O[C@@H](O[C@H]2[C@H](O)[C@@H](O)[C@@H](O)O[C@@H]2CO)[C@H](O)[C@@H](O)[C@H]1O` the remaining NAD was 10 nM.
Compound `O=C(NCc1ccccc1)OCCO` has a remaining NAD of 10 nM.
`CCC(=O)Oc1ccc2c(c1)CC[C@@H]1[C@@H]2CC[C@]2(C)[C@@H](OC(=O)CC)CC[C@@H]12` was tested, and the remaining NAD was 10 nM.
With `C[C@]12CC[C@@H]3c4ccc(O)cc4CC[C@H]3[C@@H]1C[C@H](O)[C@@H]2O` the remaining NAD was 48 nM (active).
Compound `C#C[C@]1(OC(C)=O)CC[C@H]2[C@@H]3CCC4=C/C(=N\O)CC[C@@H]4[C@H]3CC[C@@]21CC` has a remaining NAD of 10 nM.
`CCC(C)CCCC(=O)N[C@@H](CCN)C(=O)N[C@H](C(=O)N[C@@H](CCN)C(=O)N[C@H]1CCNC(=O)C([C@@H](C)O)NC(=O)[C@@H](CCN)NC(=O)[C@H](CCN)NC(=O)[C@@H](CC(C)C)NC(=O)[C@@H](CC(C)C)NC(=O)[C@H](CCN)NC1=O)[C@@H](C)O` (stereo partly drawn) ({Heptanoyl(5-Me)}-[Dab]T[Dab][Dab][Dab][dL][dL][Dab][dDab][ξThr(3R)]; lactam 4-C) showed a remaining NAD of 10 nM.
`C[C@H]1C[C@H]2[C@@H]3CCC4=CC(=O)C=C[C@]4(C)[C@@]3(F)[C@@H](O)C[C@]2(C)[C@@]1(O)C(=O)COP(=O)(O)O` gave a remaining NAD of 10 nM.
For `O=C(O)[C@H](O)[C@@H](O)[C@H](O)[C@H](O)CO`, the remaining NAD was 10 nM.
For `CC(C)CC(NC(=O)C(C)NC(=O)CNC(=O)C(NC=O)C(C)C)C(=O)NC(C)C(=O)NC(C(=O)NC(C(=O)NC(C(=O)NC(Cc1c[nH]c2ccccc12)C(=O)NC(CC(C)C)C(=O)NC(Cc1c[nH]c2ccccc12)C(=O)NC(CC(C)C)C(=O)NC(Cc1c[nH]c2ccccc12)C(=O)NC(CC(C)C)C(=O)NC(Cc1c[nH]c2ccccc12)C(=O)NCCO)C(C)C)C(C)C)C(C)C` (stereo not drawn), the remaining NAD was 10 nM.
For `Nc1ncnc(Nc2ccc(Cl)cc2)n1`, the remaining NAD was 10 nM.
With `Oc1ccc(Cl)c2c1CCC2` the remaining NAD was 10 nM.
`CCCCCCOC(=O)/N=C(\N)c1ccc(NCc2nc3cc(C(=O)N(CCC(=O)OCC)c4ccccn4)ccc3n2C)cc1` showed a remaining NAD of 10 nM.
`CC1(C)C2CCC1(CS(=O)(=O)O)C(=O)C2=Cc1ccc(C=C2C(=O)C3(CS(=O)(=O)O)CCC2C3(C)C)cc1` was tested, and the remaining NAD was 10 nM.
In the case of `CC(=O)N1CCN(c2ccc(OC[C@@H]3CO[C@@](Cn4ccnc4)(c4ccc(Cl)cc4Cl)O3)cc2)CC1`, the remaining NAD is reported as 10 nM.
Work on `CN(N=O)C(=O)N[C@@H](C=O)[C@@H](O)[C@H](O)[C@H](O)CO` yielded a remaining NAD of 10 nM.
